From PubChem BioAssay
Most compounds without a hit are left out; they make up all but 6.8% or so of the library.
T cruzi growth-1: T. cruzi intracellular proliferation inhibitors, primary screen, cell-based, beta-gal Tulahuen parasites, NIH3T3 host, luminescence; T. cruzi beta-gal in NIH3T3, GalScreen luminescence, 90 h; inhibition, % at 8.34 µM; actives 5.9% (n = 77,000);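 active means mean inhibition above about 93%, with at least 55% of replicates each passing it, limit read from the data, passing the limit was not always enough; inconclusive means only one of those two conditions holds; inactive means neither condition holds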
Pf Dd2 growth: P. falciparum Dd2 growth inhibitors, primary screen, SYBR Green fluorescence, single dose replicates. 72 h; stronger effect = lower value. activity change, % at 10 µM. actives 2.3% (n = 94,000). AID 1159554, 2015; in the data active means activity change below about -80%; inconclusive means no clear call, values can overlap the other calls
C diff HTS: C. difficile growth inhibitors, primary screen, HTS; growth activity, negative = inhibition, % at 16 µg/mL (by protocol); actives 0.25% (n = 86,000); Clostridium difficile clinical isolate growth, OD600, 24 h; stronger effect = lower value;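 active means mean growth activity at or below -80% and every replicate also at or below -80%; inconclusive means mean at or below -80% but some replicate above -80%; inactive means mean growth activity above -80%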
T cruzi growth-2: T. cruzi intracellular proliferation inhibitors, confirmation, cell-based, NIH3T3 host, beta-gal parasite, luminescence, cherry-pick. shares compounds with T cruzi growth-1. T. cruzi beta-gal in NIH3T3, GalScreen luminescence, 90 h. inhibition, % at 8.35 µM. actives 72% (n = 5,600);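 active means mean replicate inhibition above about 95% and at least 55% of replicates individually reaching it, limit read from the data; inconclusive means only one of the two criteria is met; inactive means neither criterion is met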
T cruzi growth-3: inhibitors of intracellular T. cruzi replication, confirmation, NIH3T3 host cells, beta-gal parasites, cherry-pick, set 2; shares compounds with T cruzi growth-1; T. cruzi beta-gal in NIH3T3, GalScreen luminescence, 90 h; inhibition, % at 2.09 µM; actives 21% (n = 5,600); AID 651740, 2012;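 active means mean inhibition above about 95%, with at least 55% of replicates also reaching it, limit read from the data; inconclusive means meets just one of the two conditions; inactive means meets neither condition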
NIH3T3 tox: cytotoxicity in mouse NIH/3T3 fibroblasts, confirmation, cytotoxicity control for T. cruzi proliferation inhibitor project, cell-based, cherry-pick, single point. NIH/3T3 viability, CellTiter-Glo ATP luminescence, 90 h. cytotoxicity (signal decrease), % at 8.35 µM. AID 651742, 2012. shares compounds with T cruzi growth-1. actives 14% (n = 5,600);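 active means mean signal decrease across replicates above about 35% based on untreated-well scatter, with enough replicates individually passing, limit read from the data; inconclusive means no rule stated though some were filed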
3T3 cytotox 2: NIH/3T3 fibroblast cytotoxicity, confirmation, cytotoxicity control, cell-based, cherry-pick, single point, set 2; shares compounds with T cruzi growth-1; NIH/3T3 viability, CellTiter-Glo ATP luminescence, 90 h; inhibition, % at 24.9 µM; actives 56% (n = 5,600); AID 651744, 2012;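 active means mean loss of cell viability signal at or above a set limit, and enough replicates individually reaching it; inconclusive means meets only the mean limit or only the replicate share; inactive means meets neither condition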
Large screens that a line does not name were inactive (follow-up assays come after a bar, where shown).

C[C@H](CO)N1C[C@H](C)[C@@H](CN(C)Cc2ccc3c(c2)OCO3)OCCCC[C@H](C)Oc2ccc(NC(=O)Nc3ccc(F)cc3)cc2C1=O	T cruzi growth-1 103.4 | T cruzi growth-2 99.9 | T cruzi growth-3 inactive | NIH3T3 tox inactive | 3T3 cytotox 2 43.0
C[C@H](CO)N1C[C@H](C)[C@H](CN(C)C(=O)Nc2cccc3ccccc23)OCCCC[C@H](C)Oc2ccc(NS(=O)(=O)c3ccc(Cl)cc3)cc2C1=O	T cruzi growth-1 96 | T cruzi growth-2 101 | T cruzi growth-3 inactive | NIH3T3 tox inactive | 3T3 cytotox 2 inactive
C[C@@H]1CN([C@@H](C)CO)C(=O)c2cc(-c3cccnc3)cnc2O[C@@H]1CN(C)Cc1ccc(-c2ccccc2)cc1	none (no result: T cruzi growth-1)
C[C@@H]1CN([C@@H](C)CO)C(=O)Cc2cc(NC(=O)Nc3ccccc3)ccc2O[C@@H]1CN(C)Cc1ccc2c(c1)OCO2	none
COc1cccc(-c2cn(CC[C@H]3CC[C@@H](NS(=O)(=O)Cc4ccccc4)[C@@H](CO)O3)nn2)c1	none (no result: C diff HTS)
COCC(=O)N1CCCCN2[C@H](C1)[C@H](c1ccc(C#Cc3ccccc3)cc1)[C@@H]2CO	none
COc1cccc(C(=O)Nc2ccc3c(c2)C(=O)N(C)[C@H]2CC[C@@H](CC(=O)NCc4ccccc4F)O[C@H]2CO3)c1	none
CCc1cnc(N2[C@H](C#N)[C@@H](c3ccc(C#CC(C)C)cc3)[C@@H]2CO)s1	T cruzi growth-1 98.0 | T cruzi growth-2 104.4 | T cruzi growth-3 109.7 | NIH3T3 tox inactive | 3T3 cytotox 2 43.0
C[C@@H]1CN([C@@H](C)CO)C(=O)c2cc(-c3ccc(F)cc3)cnc2O[C@H]1CN(C)C(=O)CN(C)C	none
COc1ccc2c3c([nH]c2c1)[C@H](CO)N(C(=O)CN(C)C)CC31CN(Cc2ccncc2)C1	none (no result: T cruzi growth-1)
O=C(C[C@@H]1CC[C@@H]2[C@H](COC[C@H](O)CN2CC2CCCCC2)O1)NCc1ccc(F)cc1	T cruzi growth-1 inconclusive (no result: Pf Dd2 growth) | T cruzi growth-2 inactive | T cruzi growth-3 inactive | NIH3T3 tox inactive | 3T3 cytotox 2 inactive
C[C@H]1CCCCO[C@H](CN(C)C(=O)c2ccncc2)[C@@H](C)CN([C@@H](C)CO)C(=O)c2cc(NC(=O)c3ccccc3)ccc2O1	T cruzi growth-1 99.6 | T cruzi growth-2 inactive | T cruzi growth-3 inactive | NIH3T3 tox inactive | 3T3 cytotox 2 inactive
N#Cc1ccc(-c2ccc([C@H]3[C@@H](CO)N4CCCCN(C(=O)Nc5ccc(F)cc5)C[C@H]34)cc2)cc1	T cruzi growth-1 98 | T cruzi growth-2 105 | T cruzi growth-3 105 | NIH3T3 tox inactive | 3T3 cytotox 2 104
C[C@H]1CN([C@@H](C)CO)C(=O)c2cccc(NC(=O)CCCCCC(=O)Nc3ccccc3N)c2O[C@H]1CN(C)CC1CC1	none (no result: T cruzi growth-1)
C[C@@H]1CN([C@@H](C)CO)S(=O)(=O)c2ccc(C#CC3CC3)cc2O[C@H]1CN(C)S(C)(=O)=O	none (no result: T cruzi growth-1)
CN(C)C(=O)c1cccc(-c2ccc3c(c2)[C@H]2[C@H](CCN2C(=O)c2ccccc2F)[C@H](CO)N3)c1	T cruzi growth-1 99.3 | T cruzi growth-2 103.4 | T cruzi growth-3 inactive | NIH3T3 tox inactive | 3T3 cytotox 2 inactive
C[C@H](CO)N1C[C@H](C)[C@@H](CN(C)C)OCCCC[C@H](C)Oc2ccc(NC(=O)c3ccncc3)cc2C1=O	none (no result: Pf Dd2 growth)
O=C(C1CCCC1)N1CC[C@H]2[C@H](CO)Nc3ccc(C#Cc4ccc(F)cc4)cc3[C@H]21	none (no result: T cruzi growth-1)
C[C@@H]1CN([C@H](C)CO)C(=O)c2cc(NC(=O)c3ccccc3)ccc2O[C@@H](C)CCCCO[C@H]1CN(C)C(=O)Nc1ccc(F)cc1	none
C[C@H](CO)N1C[C@H](C)[C@@H](CN(C)Cc2ccc(-c3ccccc3)cc2)Oc2c(NC(=O)C3CCOCC3)cccc2C1=O	none
C[C@H](CO)N1C[C@H](C)[C@H](CN(C)Cc2ccncc2)Oc2c(NS(=O)(=O)c3ccc(F)cc3)cccc2C1=O	none
